# Target: Tumor necrosis factor receptor superfamily member 10B (Homo sapiens) (UniProt O14763)
# Assay: caspase-8 TRAIL sensitization, hit retest, confirmation, cell-based, NB7+caspase-8, with/without TRAIL, luminescence panel (AID 651596)
# Details: NB7 neuroblastoma + caspase-8, TRAIL sensitization, luminescence viability, with TRAIL, mean of runs, at 10 µM, stronger effect = higher value; in the data active means activity above about 50%; inactive means the rest
# Chain of Tumor necrosis factor receptor superfamily member 10B (Homo sapiens) (O14763 whole entry, looked up): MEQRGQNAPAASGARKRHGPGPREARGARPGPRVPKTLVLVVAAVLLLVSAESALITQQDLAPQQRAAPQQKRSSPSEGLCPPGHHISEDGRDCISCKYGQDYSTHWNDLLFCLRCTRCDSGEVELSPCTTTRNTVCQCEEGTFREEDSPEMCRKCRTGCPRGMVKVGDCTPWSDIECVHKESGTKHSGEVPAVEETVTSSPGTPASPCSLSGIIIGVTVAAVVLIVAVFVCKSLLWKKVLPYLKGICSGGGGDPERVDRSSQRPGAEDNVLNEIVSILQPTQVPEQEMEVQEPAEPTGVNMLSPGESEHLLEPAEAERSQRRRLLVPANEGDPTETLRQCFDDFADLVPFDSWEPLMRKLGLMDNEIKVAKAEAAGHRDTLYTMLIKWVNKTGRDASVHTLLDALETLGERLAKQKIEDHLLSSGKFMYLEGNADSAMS
row,SMILES,activity [%]
1,COc1ccccc1/C=C/C1(C(=O)NC2CCCC2)CC(=O)N1c1ccc(F)cc1 (stereo not given),98
2,CC1(C)N=C(N)N=C(N)N1c1cccc(C#N)c1,81.8
3,COc1cc(OC)cc(C(=O)Nc2nc3ccccc3[nH]2)c1,55
4,O=C(CCl)N(O)c1ccc(C=Cc2ccccc2)cc1,40
5,Cn1sc(NC(=O)c2ccc(Cl)cc2)nc1=O,68.4
6,O=C(Nc1ccc(N2CCN(C(=O)c3cccs3)CC2)cc1)c1ccc([N+](=O)[O-])o1,86.7
7,Oc1cccc(-c2nnc(-c3cccc(O)c3)nn2)c1,89
8,CCCCCc1cc(=O)oc2c(C(CCN3CCCC3)c3cc(OC)c(OC)c(OC)c3)c(OC)cc(OC)c12 (stereo not given),28.4
9,O=C(Nc1ccccn1)c1sc2cccc(F)c2c1Cl,82.7
10,O=c1[nH]c(/C=C/c2ccccc2F)nc2ccccc12,86.9
11,CN=c1scc(C)n1/N=C/c1ccc2c(c1)OCO2,56.7
12,O=C(Nc1ccc2c(c1)CCC2)c1ccccc1F,30.3
13,Nc1ccc(C(=O)NN2C(=O)[C@H](Cl)C2c2ccc(Cl)cc2)cc1 (stereo not given in full),99.3
14,COc1cccc(/C=C/C(=O)NNC(=O)c2ccco2)c1OC,66.7
15,CC(OC(=O)c1cc(O)c2ccccc2c1O)C(=O)Nc1ccc(C(N)=O)cc1 (stereo not given),49.5
16,O=C(Nc1ccc2nc3n(c(=O)c2c1)CCCCC3)c1c(F)ccc([N+](=O)[O-])c1F,72.9
17,COc1ccc2sc(N(CCCN(C)C)C(=O)c3ccc(S(=O)(=O)N4CCc5ccccc5C4)cc3)nc2c1,82.4
18,S=c1nc[nH]c2c1ncn2C1CCCO1 (stereo not given),17.8
19,CN1/C(=C\C(=O)c2cccs2)Sc2ccccc21,63
20,CN(C)CCCN(C(=O)c1cc2cc([N+](=O)[O-])ccc2s1)c1nc2cc3c(cc2s1)OCCO3,92.2

row,SMILES,activity [%]
1,C/C(=N\NC(=O)c1ccc(O)cc1)c1cccc(NC(=O)c2ccccc2C)c1,59.9
2,C#CCN(C[C@@H]1[C@@H](OC(=O)Nc2cccs2)[C@@H](OC(=O)Nc2cccs2)Cn2c(=O)ccc(=O)n21)S(=O)(=O)c1ccc(C)cc1,96.5
3,COc1ccc(C(C(=O)NC2CCCCC2)N(C(=O)CCl)c2ccc(C)cc2)cc1 (stereo not given),99.5
4,CC1CCc2c(sc(/N=C/c3ccco3)c2C(N)=O)C1 (stereo not given),54.1
5,Cc1ccc2nc(-c3ccc(N)cc3)sc2c1,83.2
6,CN(C)CC(O)c1ccc(C=Cc2ccc(Cl)cc2)cc1 (stereo not given),98.3
7,Cc1ccc(C(=O)N/N=C\c2ccccc2[N+](=O)[O-])cn1,47.5
8,O=C(/C(=C/c1ccc(Cl)cc1)c1nc2ccccc2[nH]1)c1ccccc1,84.1
9,CCN1CCCC1CNC(=O)c1ccc2c(c1)NC(=O)/C(=C\c1ccc(C)cc1)S2 (stereo not given),89.7
10,O=C(NNc1nc(=O)c2cccnc2s1)c1ccccc1O,45.7
11,CC(C)N(Cc1ccccc1)C(=O)COC(=O)c1cnc(Cl)c(Cl)c1,81.2
12,O=C(NCc1cc(C(F)(F)F)ccc1Cl)c1cccc2c1C(=O)c1ccc(N3CCC(N4CCCCC4)CC3)cc1S2(=O)=O,93
13,COc1cccc(/C=C2/Sc3ccc(C(=O)NCCN4CCCCCC4)cc3NC2=O)c1,36
14,CC(C)c1onc(C(=O)N2CCN(c3ccc(F)cc3)CC2)c1[N+](=O)[O-],78.8
15,CNC[C@@H](Cc1ccccc1)NC[C@@H](CC1CCCCC1)NCCCc1ccccc1,99.3
16,O=C(/C=C/Nc1ccccc1C(F)(F)F)c1ccco1,97.2
17,O=C1c2cc(F)ccc2-n2c1nc1ccccc1c2=O,32.5
18,Nc1c2c(nc3sc4c(c13)CCCCC4)CCCCC2,48.1
19,O=C(Nc1cccc(-c2ccc(N3CCCCC3)nn2)c1)C(F)(F)F,95.2
20,O=C(CCl)Nc1ccc(Oc2cnc3ccccc3n2)cc1,97.6

# Tested on: not listed separately
# Assay: as above
# Details: NB7 neuroblastoma + caspase-8, without TRAIL, luminescence viability, without TRAIL, mean of runs, at 10 µM
row,SMILES,activity [%]
1,COc1ccccc1/C=C/C1(C(=O)NC2CCCC2)CC(=O)N1c1ccc(F)cc1 (stereo not given),98.1
2,CC1(C)N=C(N)N=C(N)N1c1cccc(C#N)c1,86.1
3,COc1cc(OC)cc(C(=O)Nc2nc3ccccc3[nH]2)c1,56.8
4,O=C(CCl)N(O)c1ccc(C=Cc2ccccc2)cc1,53.7
5,Cn1sc(NC(=O)c2ccc(Cl)cc2)nc1=O,67
6,O=C(Nc1ccc(N2CCN(C(=O)c3cccs3)CC2)cc1)c1ccc([N+](=O)[O-])o1,99.8
7,Oc1cccc(-c2nnc(-c3cccc(O)c3)nn2)c1,84.2
8,CCCCCc1cc(=O)oc2c(C(CCN3CCCC3)c3cc(OC)c(OC)c(OC)c3)c(OC)cc(OC)c12 (stereo not given),69.4
9,O=C(Nc1ccccn1)c1sc2cccc(F)c2c1Cl,76.6
10,O=c1[nH]c(/C=C/c2ccccc2F)nc2ccccc12,86.8
11,CN=c1scc(C)n1/N=C/c1ccc2c(c1)OCO2,42.2
12,O=C(Nc1ccc2c(c1)CCC2)c1ccccc1F,36.4
13,Nc1ccc(C(=O)NN2C(=O)[C@H](Cl)C2c2ccc(Cl)cc2)cc1 (stereo not given in full),99.5
14,COc1cccc(/C=C/C(=O)NNC(=O)c2ccco2)c1OC,62.8
15,CC(OC(=O)c1cc(O)c2ccccc2c1O)C(=O)Nc1ccc(C(N)=O)cc1 (stereo not given),49.2
16,O=C(Nc1ccc2nc3n(c(=O)c2c1)CCCCC3)c1c(F)ccc([N+](=O)[O-])c1F,52.3
17,COc1ccc2sc(N(CCCN(C)C)C(=O)c3ccc(S(=O)(=O)N4CCc5ccccc5C4)cc3)nc2c1,69.3
18,S=c1nc[nH]c2c1ncn2C1CCCO1 (stereo not given),47.4
19,CN1/C(=C\C(=O)c2cccs2)Sc2ccccc21,61
20,CN(C)CCCN(C(=O)c1cc2cc([N+](=O)[O-])ccc2s1)c1nc2cc3c(cc2s1)OCCO3,83

row,SMILES,activity [%]
1,C/C(=N\NC(=O)c1ccc(O)cc1)c1cccc(NC(=O)c2ccccc2C)c1,61.3
2,C#CCN(C[C@@H]1[C@@H](OC(=O)Nc2cccs2)[C@@H](OC(=O)Nc2cccs2)Cn2c(=O)ccc(=O)n21)S(=O)(=O)c1ccc(C)cc1,95.8
3,COc1ccc(C(C(=O)NC2CCCCC2)N(C(=O)CCl)c2ccc(C)cc2)cc1 (stereo not given),99.3
4,CC1CCc2c(sc(/N=C/c3ccco3)c2C(N)=O)C1 (stereo not given),56.5
5,Cc1ccc2nc(-c3ccc(N)cc3)sc2c1,81.8
6,CN(C)CC(O)c1ccc(C=Cc2ccc(Cl)cc2)cc1 (stereo not given),97.2
7,Cc1ccc(C(=O)N/N=C\c2ccccc2[N+](=O)[O-])cn1,43.6
8,O=C(/C(=C/c1ccc(Cl)cc1)c1nc2ccccc2[nH]1)c1ccccc1,85.1
9,CCN1CCCC1CNC(=O)c1ccc2c(c1)NC(=O)/C(=C\c1ccc(C)cc1)S2 (stereo not given),98.9
10,O=C(NNc1nc(=O)c2cccnc2s1)c1ccccc1O,43.9
11,CC(C)N(Cc1ccccc1)C(=O)COC(=O)c1cnc(Cl)c(Cl)c1,72
12,O=C(NCc1cc(C(F)(F)F)ccc1Cl)c1cccc2c1C(=O)c1ccc(N3CCC(N4CCCCC4)CC3)cc1S2(=O)=O,93.6
13,COc1cccc(/C=C2/Sc3ccc(C(=O)NCCN4CCCCCC4)cc3NC2=O)c1,73.3
14,CC(C)c1onc(C(=O)N2CCN(c3ccc(F)cc3)CC2)c1[N+](=O)[O-],87.6
15,CNC[C@@H](Cc1ccccc1)NC[C@@H](CC1CCCCC1)NCCCc1ccccc1,99.6
16,O=C(/C=C/Nc1ccccc1C(F)(F)F)c1ccco1,99.3
17,O=C1c2cc(F)ccc2-n2c1nc1ccccc1c2=O,25.7
18,Nc1c2c(nc3sc4c(c13)CCCCC4)CCCCC2,47.8
19,O=C(Nc1cccc(-c2ccc(N3CCCCC3)nn2)c1)C(F)(F)F,95.2
20,O=C(CCl)Nc1ccc(Oc2cnc3ccccc3n2)cc1,98.5
